The values that follow come from PubChem BioAssay AID449746 (Sanford-Burnham Center for Chemical Genomics, 2010).

Structures are written as SMILES. The campaign covered roughly 2,000 compounds. About 680 (34%) were called active. Not all results are given here. A number with no mark means an inactive call. No stated cut-off is given here; in the data, active means inhibition mostly above about 28% (no sharp cut-off); inactive means mostly below about 22%.

The nature of this assay: PMA/ionomycin-induced NF-kB reporter inhibitors, 697 retest, confirmation, B-cell NF-kB inhibitor project, cell-based, luminescence, single concentration (AID 449746). To be noted: 697 B-cell NF-kB luciferase, 16 h, at 4 µM, hits give high values.
For the compound `Cn1nccc1C(=O)NC1CCCc2c1cnn2-c1ccccc1F` (configuration not stated), the inhibition (usually the relative decrease from the control value, in per cent) was 97.9% (active).
Take `CNc1nc(Nc2ccc(C)c(Cl)c2)nc(N)c1[N+](=O)[O-]`: the inhibition was -231%.
In the case of `C/C=C(/C)C(=O)OC1Cc2c(ccc3ccc(=O)oc23)OC1(C)C` (configuration not stated), the inhibition is 50.1% (active).
Take `CCOC(=O)c1cc2c(=O)n3ccccc3nc2n(CC(C)C)c1=NC(=O)c1c(-c2c(F)cccc2Cl)noc1C`: the inhibition was 33% (active).
Regarding `Cn1c(-c2ccc(C(F)(F)F)cc2)cc2onc(-c3ccccc3)c2c1=O`, the inhibition was -301%.
With `CC(C)C[C@@H](N)c1nnc(SCC(=O)c2ccc(Cl)cc2)o1`, the inhibition was 56.2% (active).
As for `OCCCNc1nccc(-c2cc(Nc3cccc(Cl)c3)ncn2)n1`, the inhibition is 85.9% (active).
On to `Cc1cc(Nc2cc(N3CCN(C)CC3)nc(Sc3ccc(NC(=O)C4CC4)cc3)n2)n[nH]1`, for which the inhibition is 27.8%.
Take `O=C(NC(Nc1nc2ccc([N+](=O)[O-])cc2s1)(C(F)(F)F)C(F)(F)F)c1ccccc1`: the inhibition is -31.2%.
The same measure for `CCNC(=O)CCc1nc(-c2ccc(C(C)(C)C)cc2)no1`: 79.3% (active); for `O=C(NCCCN1CCOCC1)c1cc(-c2ccc(Cl)cc2)on1`: 17.5%; for `Cc1cc(N)n2nc(-c3ccc(C(C)(C)C)cc3)cc2n1`: -470%.
In the case of `CC(C)CC(=O)N/C(N)=N/c1nc2ccccc2s1`, the inhibition was -290%.
Regarding `COc1cc(/C=N/NC(=O)c2ccc(N3CCCC3=O)cc2)ccc1O`, the inhibition is -89.1%.
Take `COc1ccccc1OCc1nc2ccccc2s1`: the inhibition was -319%.
The same measure for `C=CCn1c(C)cc(C2=NNC(=NCC)SC2)c1C`: 2.7%; for `CC(C)(C)c1ccc(Oc2ccc(N)cc2)cc1`: 17.2%.
For the compound `CCOc1cccc(/C=C/c2ccc3ccccc3n2)c1OC(C)=O`, the inhibition is -337%.
The same measure for `O=C(CN1C(=O)c2ccccc2S1(=O)=O)N1CCc2ccccc21`: 32.4% (active); for `COc1ccc(-n2nnnc2-c2nc3ccccc3s2)cc1`: -323%.
`O=C(Nc1nc2ccccc2s1)c1ccc2c(c1)OCO2`: the inhibition was -466%.
The same measure for `OCCN1CCN(C(=S)c2ccc(-c3ccccc3)cc2)CC1`: 47% (active); for `COc1ccc(-c2nc(-c3ccccc3)no2)c(OC)c1`: -330%; for `Cn1c(=O)n(C)c2cc(C(=O)Nc3ccc4c(c3)OCO4)ccc21`: 35.1% (active).
Consider `COc1ccc(/C=N/Nc2ccccc2C(=O)O)cc1`, for which the inhibition was -12.1%.
Then `c1ccc2[nH]c(-c3nc4ccccc4[nH]3)nc2c1`, with -191%; and `COc1ccc(/C=N\NC(=O)c2sc(N)nc2C)cc1OC`, with 7.5%; and `COc1c(C)c2c(c(O)c1C/C=C(\C)CCC(=O)O)C(=O)OC2`, with -398%.
Regarding `CCOc1ccc(C(c2c(C)[nH][nH]c2=O)c2c(C)[nH][nH]c2=O)cc1OCC`, the inhibition is 18.2%.
For the compound `Cc1ccc(O)c(NC(=O)COc2cc(C)ccc2C)c1`, the inhibition was 28.7% (active).
As for `C/C(=N\Nc1nc(Nc2ccccc2)nc(N2CCOCC2)n1)c1cccs1`, the inhibition is 34.2% (active).
Take `O=c1[nH]c(-c2ccccc2)c(-c2ccccc2)[nH]1`: the inhibition was 25.8%.
Then `Cn1c(-c2ccc(F)cc2)cc2onc(-c3ccccc3Cl)c2c1=O`, with -244%.
Regarding `CCCc1nc2c(C)cc(-c3nc4ccccc4n3C)cc2n1Cc1ccc(-c2ccccc2C(=O)O)cc1`, the inhibition is 28.4% (active).
With `Cn1c(-c2ccc(C(=O)c3ccccc3)s2)nc2ccccc21`, the inhibition was -249%.
The same measure for `COc1cccc(/C=C/c2ccc3ccccc3n2)c1OC(C)=O`: -459%; for `COc1cccc(NC(=O)[C@H](Cc2c[nH]c3ccccc23)NC(=O)[C@@H]2Cc3ccccc3CN2)c1`: 0.1%.
`O=C(C1CCC1)N1CCN(S(=O)(=O)c2ccc([N+](=O)[O-])cc2)CC1`: the inhibition was 30.8% (active).
Regarding `CNC(=O)c1ccc(NC(=O)c2cccc(C(F)(F)F)c2)cc1`, the inhibition was 12.7%.
Then `Cc1ccc(N/C=C/C(=O)c2ccccc2)cc1C`, with -12.9%.
On to `C=CCOc1ccc(/C=C2\SC(=S)N(CCC(=O)O)C2=O)cc1`, for which the inhibition was 54.5% (active).
`Fc1ccccc1/C=N/Nc1cc(N2CCCCC2)ncn1`: the inhibition was -264%.
On to `COc1ccc(C(=O)n2nc(-c3ccc(Cl)cc3)nc2N)cc1OC`, for which the inhibition is 46.5% (active).
Then `Cc1ccc(-n2cc3ccc([N+](=O)[O-])cc3n2)cc1`, with -341%.
Then `CCCCCc1ccc(-c2ccc(C(=O)O)cc2)nc1`, with -165%; and `CCOc1cc(C(=O)N2CCc3cc(OC)c(OC)cc3C2)ccc1OC(F)F`, with 43.5% (active).
As for `COc1ccc2nc(SCc3ccccc3)nc(C)c2c1`, the inhibition was -295%.
Then `Cc1cc2nc(-c3ccc(NC(=O)c4cccnc4)cc3)oc2cc1C`, with -187%; and `COc1ccc(CNC(=O)CNC(=O)c2sc3ccccc3c2Cl)cc1OC`, with 3.3%; and `Clc1ccc2nc(CSc3ccccc3)cn2c1`, with -248%.
With `Cc1ccc2cc3cc(C(=O)N4CCCCCC4)oc3nc2c1`, the inhibition is -242%.
As for `CCOC(=O)c1c(-c2ccc(C)cc2C)csc1NC(=O)CSc1nnnn1C`, the inhibition was -192%.
Regarding `NS(=O)(=O)c1ccccc1NC(=O)c1c(O)c2ccccc2[nH]c1=O`, the inhibition was -472%.
Consider `Cc1cccc(Nc2nc(-c3ccccc3)cs2)n1`, for which the inhibition is -201%.
Then `Cc1cccc(C(=O)Nc2ccc(CC(=O)O)cc2)c1`, with 21.7% (active).
`O=c1c2c(nc3cc(-c4cccc(Cl)c4)[nH]n13)CCCC2`: the inhibition was -285%.
On to `COc1ccc(C2=Nc3cc(C)ccc3OC2)cc1`, for which the inhibition is -255%.
On to `CCOc1ccc(N/C=C/C(=O)c2ccccc2)cc1`, for which the inhibition is -272%.
Then `COC(=O)C1=C(C(=O)c2ccc(C)cc2)C(c2ccccc2)n2nnnc2N1` (configuration not stated), with 22.4%; and `Cc1cccc(-n2c(C)cc(/C=N\NC(=O)c3cccs3)c2C)c1`, with -11.6%.
As to `CC(C)CCNC(=O)c1ccc2c(Cl)c3c(nc2c1)CCC3`, the inhibition is -231%.
Then `CCn1c(O)c(N=NC2=NC(=O)CS2)c2cc(C)ccc21`, with 17.4%.
